High-throughput results: PubChem, several laboratories
Hsp90 block: displaces geldanamycin probe from tumor Hsp90. P07900. NCI-N417 lysate Hsp90, Cy3B-geldanamycin FP displacement. inhibition, % at 30 µM. hit rate 0.35% among 64,000. AID 429;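 active means inhibition above 50%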;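 further: 0% = tracer plus lysate wells and 100% = tracer alone without lysate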
HER2 expr 66K: lowers expression of human Her2 kinase. P04626. SKBR-3 HER2 protein level, AlphaScreen, 18-24 h; stronger effect = lower value. HER2 level % of control, % at 10 µM. hit rate 0.69% among 65,000. AID 645;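 active means HER2 level under 5% of the carrier-only control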;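 further: 100% = DMSO carrier and 0% = 500 nM PU-H71 HSP90 inhibitor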
SKBR3 24h inh: SK-BR-3 proliferation inhibitors | AID 847 | SK-BR-3 viability, CellTiter-Glo ATP luminescence, 24 h; stronger effect = lower value | hit rate 0.47% among 41,000 | viability, % at 10 µM;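 active means viability at or below the median of all test compounds minus 3 SD, in both replicates if run twice, cut at about 45% in these data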;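 further: 100% = median untreated cell wells and 0% = median positive control drug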
TNAP act DEA: activates human TNAP at intermediate phosphate acceptor concentration; P05186; purified TNAP, CDP-star luminescence, 100 mM DEA, 30 min; stronger effect = higher value; scale: 0 levamisole-inhibited, 1 vehicle-only enzyme; activation factor at 20 µM; 64,000 tested, under 10 active;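 active means activation factor of at least 2 at 20 µM, relative to controls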
Target sequence (P05186 whole entry, looked up): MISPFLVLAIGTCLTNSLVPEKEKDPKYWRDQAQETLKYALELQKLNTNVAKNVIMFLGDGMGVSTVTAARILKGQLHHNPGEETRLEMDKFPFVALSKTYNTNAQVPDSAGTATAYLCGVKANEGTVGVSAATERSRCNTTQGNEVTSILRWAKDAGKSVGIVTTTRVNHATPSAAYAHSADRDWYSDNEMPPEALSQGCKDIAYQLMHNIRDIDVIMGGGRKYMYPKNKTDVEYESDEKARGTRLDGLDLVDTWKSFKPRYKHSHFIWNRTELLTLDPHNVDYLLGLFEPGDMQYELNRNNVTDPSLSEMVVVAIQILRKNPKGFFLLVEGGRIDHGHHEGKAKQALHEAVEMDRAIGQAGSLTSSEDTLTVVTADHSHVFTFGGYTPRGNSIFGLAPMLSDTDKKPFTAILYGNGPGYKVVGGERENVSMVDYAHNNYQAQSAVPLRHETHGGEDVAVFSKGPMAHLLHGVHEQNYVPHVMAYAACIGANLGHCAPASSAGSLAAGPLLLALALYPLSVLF
BAP1 block: inhibitors of human BAP1 deubiquitinase; recombinant BAP1, Ub-AMC hydrolysis fluorescence kinetic; stronger effect = lower value; hit rate 0.48% among 72,000; activity remaining (% of control), % at 20 µM;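 active means activity remaining at or below 50% of control, provided the compound also passes the data quality filters; inactive means the rest, including low values that fail the filters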;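 further: 100% = DMSO wells rate and 0% = substrate alone blank rate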
S1P1 ag pot: S1P1 (human) agonism or agonism potentiation; activation, % at 9.5 µM; hit rate 0.57% among 56,000; P21453; S1P1 CRE-bla cells, forskolin, beta-lactamase FRET, potentiator mode; S1P1 agonist co-added at EC20, 2 nM; 100% = saturating reference agonist, 0% = basal; AID 449;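 active means activation above a cutoff set at the mean activation of all tested compounds plus 3 SD, cut at about 54% in these data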;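 further: forskolin at 4 µM as EC80 and the EC20 agonist is SEW2871; 100% = SEW2871 at its EC100 plus forskolin at EC80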
Numbers without * were called inactive; · = not tested or not shown. A selection: hits, their analogues and other compounds. The true share with any hit is near 1.9%.

SMILES	Hsp90 block	HER2 expr 66K	SKBR3 24h inh	TNAP act DEA	BAP1 block	S1P1 ag pot
COC(=O)c1cn[nH]c1N	-4	108	104	0.9	106	-11
CCOc1ccc(CCNC(=O)Cn2c(-c3nonc3N)nc3ccccc32)cc1OCC	-5	95	53	1	76	-6
Cc1cccc2cc(C#N)c(NCCNS(=O)(=O)c3ccc4c(c3)OCCO4)nc12	1	105	30*	1	187	0
CCN(CC)CCCNc1cc(OC)c(Nc2ccccc2)c2cccnc12	130*	·	·	·	·	·
COc1cc(NC(C)CCCNC(C)C)c2ncccc2c1OC (stereo unspecified)	36	·	·	·	·	·
CS(=O)(=O)c1nc(-c2ccccc2)cc(C(F)(F)F)n1	·	-24*	28*	0.9	·	·
COc1ccc(-c2oc3ncnc(NCCCN4CCOCC4)c3c2-c2ccc(OC)cc2)cc1	-3	-2.9*	67	0.9	·	9
CCOC(=O)c1c(NC(=O)c2nccnc2C(=O)O)sc2c1CCCC2	·	·	·	·	76	·
Oc1ccc(/C=C/c2cc(O)cc(O)c2)cc1	8	103	94	0.9	72	-12
COc1ccc2c(=O)c3c(=O)n(Cc4ccco4)c(-c4ccccc4)nc3oc2c1	-5	59	80	0.9	89	-46
O=C(CSc1c2c(nc3ccc(Cl)cc13)CCCC2)N1CCN(C(=O)c2ccco2)CC1	0	-5.2*	97	0.9	105	-3
Cn1nc(CC(=O)Nc2ccc(N3CCN(C(=O)OC(C)(C)C)CC3)cc2)c2ccccc2c1=O	-2	80	82	0.9	137	84*
CCOc1ccc(NC(=O)C/C(N)=N/O)cc1	-10	-21*	78	0.9	61	·
Cc1cc(-n2[nH]c(C)c(C)c2=O)nc(-c2ccccc2O)n1	5	79	39*	1	98	8
COC(=O)c1ccc(-c2sc3nc(N4CCOCC4)c4c(c3c2N)CC(C)(C)OC4)o1	-3	22	34*	0.9	53	-31
CCN1CCCc2cc(O)ccc21	·	·	·	·	79	·
Cc1cc(C(=O)N2CCN(C(c3ccccc3)c3ccccc3)CC2)on1	-3	92	·	1	102	88*
CCOC(=O)c1sc(NC(=O)CSc2nnc(-c3ccc(OC)cc3)n2CCOC)nc1C	85*	141	86	0.9	83	-18
COc1ccc(-c2nnc(SCC(=O)c3[nH]c(C)c(C(C)=O)c3C)o2)cc1	-5	79	·	1	202	31
CCc1ccc(N2CSC3=C(C#N)C(c4cccs4)CC(=O)N3C2)cc1 (stereo unspecified)	-6	80	89	1	75	-17
CC(=O)N1CCN(c2ccc(NCc3ccc(C)cc3)cc2)CC1	28	131	101	1	94	3
O=C(c1cccc(F)c1)N1CCCC(C(=O)N2CCCC2)C1 (stereo unspecified)	-2	94	98	0.9	81	5
COc1ccccc1C(=O)Nc1c2c(nn1-c1cccc(C)c1C)CS(=O)C2 (stereo unspecified)	-2	121	91	1	87	-26
O=C(O)c1ccccc1C1=Nc2ccc(O)cc2Oc2cc(O)ccc21	61*	-53*	99	0.8	66	-16
CN(C)CCCN1c2ccccc2Sc2ccc(C(F)(F)F)cc21	0	108	105	0.8	100	8
SMILES	Hsp90 block	HER2 expr 66K	SKBR3 24h inh	TNAP act DEA	BAP1 block	S1P1 ag pot
CCCCOCCCNC(=O)N[C@H](C(=O)OC)C(C)C	-1	77	95	1	111	-10
COc1ccc(-c2csc(N(CCCN3CCOCC3)C(=O)c3ccco3)n2)cc1	-1	107	·	0.9	108	8
O=C(NCCN1CCOCC1)NC1(C(F)(F)F)Oc2ccc(Cl)cc2O1 (stereo unspecified)	65*	90	·	0.9	114	32
O=[N+]([O-])c1cc(C2N(Cc3ccccc3)CCN2Cc2ccccc2)ccc1Cl	·	·	·	·	58	·
COc1cccc(-c2nnc3sc(C4CCCCC4)nn23)c1	3	69	87	0.8	151	80*
CN1C(=O)N(C)C2C1N(C)S(=O)(=O)N2C (stereo unspecified)	0	99	106	1	109	14
COc1ccc(OC)c(S(=O)(=O)Nc2ccc(C(N)=O)cc2)c1	-4	139	94	0.9	99	30
Cc1ccc(S(=O)(=O)C(C#N)c2nc3ccccc3nc2N2CC(C)OC(C)C2)cc1C (stereo unspecified)	-3	101	93	0.8	77	-8
